In PubChem BioAssay AID1209 (Sanford-Burnham Center for Chemical Genomics, 2008):
Hit rate of the full screen: of about 190,000 compounds, about 810 (0.43%) were called active. The entries come from a sample that favours actives as a whole. Unmarked numbers belong to inactive results. No stated cut-off is given here; in the data, active means inhibition above about 50%; inactive means the rest.

Each molecule was assayed against Mannose-6-phosphate isomerase (Homo sapiens) (UniProt P34949) (assay: MPI enzyme activity inhibition – biochemical, fluorescence intensity, coupled assay, primary screen (AID 1209;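 further: plate controls were DMSO vehicle for no effect and wells lacking substrate for full effect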)). Details: purified PMI enzyme, at 20 µM, stronger effect = higher value.
Sequence of Mannose-6-phosphate isomerase (Homo sapiens) (P34949 whole entry, looked up): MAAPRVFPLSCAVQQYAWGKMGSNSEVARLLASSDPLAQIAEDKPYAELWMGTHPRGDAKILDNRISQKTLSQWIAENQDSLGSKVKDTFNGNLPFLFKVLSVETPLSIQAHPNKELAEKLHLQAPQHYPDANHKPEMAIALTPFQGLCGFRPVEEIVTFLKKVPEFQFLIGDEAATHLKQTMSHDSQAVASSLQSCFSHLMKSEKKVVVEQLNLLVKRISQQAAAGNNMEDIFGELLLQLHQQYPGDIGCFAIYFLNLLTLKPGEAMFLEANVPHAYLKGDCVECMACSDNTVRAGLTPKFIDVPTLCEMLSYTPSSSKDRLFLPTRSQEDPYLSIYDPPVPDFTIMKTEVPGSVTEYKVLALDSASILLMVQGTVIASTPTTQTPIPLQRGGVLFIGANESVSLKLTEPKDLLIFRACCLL

| SMILES | inhibition |
| --- | --- |
| Cc1ccsc1/C=C/c1ccc2cccc(O)c2n1 | -6.3% |
| CCOC(=O)c1sc(=S)n(-c2ccc(F)c(F)c2)c1N | 27% |
| Cc1ccc(S(=O)(=O)/N=C2/C=C(C3C(=O)CC(C)(C)CC3=O)C(=O)c3ccccc32)cc1 | 9.6% |
| Cc1sc(NC(=O)CCl)c(C(=O)c2ccccc2)c1C | 23.2% |
| CCOC(=O)c1sc(N)c(C(=O)OC)c1C | 7% |
| COc1ccc(N(C(=O)CCl)C(C(=O)NCCc2ccccc2)c2cccs2)cc1Cl (stereo unspecified) | -8.6% |
| COC(=O)c1ccccc1NC(=O)c1ccc(-c2ccccc2F)o1 | -1.4% |
| CCOC(=O)c1c2ccc(OCC(=O)NN)cc2n2ccccc12 | 81.3% (active) |
| Cc1occc1C(=O)Nc1nnc(-c2cccs2)s1 | 6.2% |
| COc1ccc(C(=O)CNc2ccc3ccccc3c2)cc1 | 76.9% (active) |
| Clc1ccccc1-c1nnc2sc(C3COc4ccccc4O3)nn12 (stereo unspecified) | 50% (active) |
| O=C(O)CCn1cc(/C=C2\SC(=S)NC2=O)c(-c2ccccc2)n1 | -4.7% |
| COc1ccc(S(=O)(=O)N2CC(O)CC2C(=O)OCC(=O)Nc2ccc(Cl)cn2)cc1 (stereo unspecified) | 13.3% |
| CCOc1cc2c(C#N)c(N3CCNCC3)nc(N)c2c(N)n1 | 65.4% (active) |
| N#CCCN1CCN(C(=S)c2ccc(-c3ccc(Cl)cc3)o2)CC1 | 25.7% |
| c1ccc(Cc2nnc3sc(-c4cccs4)nn23)cc1 | 8.2% |
| O=C(NC1CCCCCC1)C(=S)N1CCOCC1 | 61.8% (active) |
| C[n+]1ccccc1C1CCCC/C1=N\NC(N)=S (stereo unspecified) | 64.5% (active) |
| Cc1cccc(-n2c3nc(=O)[nH]c(=O)c-3cc3c(C)nn(-c4ccccc4)c32)c1 | 6.4% |
| CC(OC(=O)C1=COCCO1)C(=O)Nc1cc(S(=O)(=O)N2CCCCC2)ccc1Cl (stereo unspecified) | -6.3% |
| COc1ccc(F)cc1C(=O)C1CCCN(Cc2ccc(Oc3ncccn3)cc2)C1 (stereo unspecified) | -3.3% |
| CCOC(=O)C1(Cc2ccc(OC)cc2)CCN(C(=O)CCc2cccnc2)CC1 | 7.6% |

| SMILES | inhibition |
| --- | --- |
| Cc1ccc(C)c(C(C)NC(=O)c2ccccc2Br)c1 (stereo unspecified) | -5.5% |
| N#Cc1ccc(NC(=S)NC(=O)CCc2ccc(S(=O)(=O)N3CCOCC3)cc2)cc1 | 8.9% |
| COc1ccccc1NC(=S)N(CCc1nc2cc(C)c(C)cc2[nH]1)Cc1cccnc1 | -2% |
| Cc1ccc(NCc2ccc(O)c3ncccc23)cc1C | 55.8% (active) |
| Cc1ccc(Cn2c(=O)sc3ccccc3c2=O)cc1 | 18.9% |
| O=C(c1ccc(F)cc1)c1c[nH]c(C(=O)NCCCN2CCOCC2)c1 | 4.5% |
| CCC(=O)NC(c1cccs1)c1ccc2cccnc2c1O (stereo unspecified) | 33.8% |
| Cc1ccc2cc(C=O)c(Cl)nc2c1 | 37.4% |
| NS(=O)(=O)c1ccc(CNC(=S)Nc2ccc(F)c(Cl)c2)cc1 | 17.2% |
| S=C(Nc1ccc2cn[nH]c2c1)Nc1ccc(Cl)cc1Cl | 55.6% (active) |
| CCN1C(=O)C(F)(CC)C(=O)c2ccccc21 (stereo unspecified) | 2.2% |
| CN(C)C=Nc1c(Br)cc(Br)c2nonc12 | 70.8% (active) |
| CC(NC(=O)c1ccccc1F)c1nnc(SCC(=O)N2CCN(c3ccccc3)CC2)n1C (stereo unspecified) | -2.3% |
| Cc1cc(NC(=S)N(CCCN2CCN(C)CC2)Cc2ccco2)ccc1Cl | 3.6% |
| O=C(Nc1ccccc1N1CCOCC1)c1cc(-c2ccncc2)nc2ccccc12 | 4.3% |
| Cc1c(Br)c([N+](=O)[O-])nn1CC(=O)NCc1ccccn1 | 101% (active) |
| CC(C)(C)NC(=O)Nc1ccc2nccnc2c1 | 4.4% |
| Cc1cc(C)n2nc(SCCOc3ccccc3F)nc2n1 | -4.9% |
| Nn1c(COc2ccc(Cl)cc2)n[nH]c1=S | 12% |
| COc1ccccc1NS(=O)(=O)c1cc(N)ccc1N1CCCCC1 | 67.5% (active) |
| CN(C(=S)Nc1ccc(Oc2ccccc2)cc1)c1ccc(O)cc1 | 64% (active) |
| COc1ccccc1NS(=O)(=O)c1cc(NC(=O)Nc2cccc(C)c2)ccc1N1CCCCC1 | 0.3% |

| SMILES | inhibition |
| --- | --- |
| O=C(NNC(=S)Nc1ccccc1)c1cccs1 | -13.9% |
| CCN1CCN(C(c2cccs2)C(C)NC(=O)CC(C)C)CC1 (stereo unspecified) | 0.5% |
| CCOC(=O)c1cnc2ccc(C)cc2c1NCCO | -0.9% |
| COc1ccc2c(c1)CC/C(=C/c1ccco1)C2=O | 33.2% |
| CCOC(=O)N1CCN(S(=O)(=O)Cc2ccccc2)CC1 | 104% (active) |
| Cc1ccc(C)c(C(=O)COC(=O)c2cc(Cl)nc3ccccc23)c1 | 12.6% |
| CN1C(=O)/C(=C/C=C2/CCCN2C)N(C)C1=S | 35.8% |
| CCn1c(SCC(=O)N/N=C/c2cc(OC)c(O)c(OC)c2)nc2ccccc21 | -0.1% |
| CC(C(=O)Nc1nc2ccccc2s1)n1cc([N+](=O)[O-])cn1 (stereo unspecified) | 11.5% |
| CC(C)(O)C1Cc2cc(/C=C/C(=O)O)c(O)cc2O1 (stereo unspecified) | 94.4% (active) |
| COC(=O)C(C)(C)ONC(=O)Nc1ccc(Br)cc1 | 17.3% |
| CC(=O)n1cc(C(C[N+](=O)[O-])SCCN)c2ccccc21 (stereo unspecified) | 6.6% |
| CNC(=S)Nc1ccc(OC)c(OC)c1 | 7.4% |
| CN(C)c1ccc(/C=N/NC(=O)c2nonc2N)cc1[N+](=O)[O-] | 12.7% |
| OC(COCC1COc2ccccc2O1)CN1CCN(c2ccccc2)CC1 (stereo unspecified) | 1.8% |
| Cc1ccc2c(c1)sc(C)[n+]2CCCS(=O)(=O)[O-] | 9.6% |
| O=C(Nc1nc2ccccc2[nH]1)C1CCCC1 | 4.1% |
| Cc1ccccc1N1C(=O)CSC1=C(C#N)C#N | -15.3% |
| COc1ccc(N2CCN(C(=O)c3ccc(F)cc3)CC2)c([N+](=O)[O-])c1 | -4.8% |
| COc1ccccc1-c1nn2c(C3COc4ccccc4O3)nnc2s1 (stereo unspecified) | 57.6% (active) |
| Oc1ccc(CN2CCN(c3ccccc3)CC2)c2cccnc12 | 35.3% |
| c1cc2c3c(cccc3c1)C(N1CCCCC1)=N2 | 33.9% |

| SMILES | inhibition |
| --- | --- |
| CC1=C/C(=N\OS(=O)(=O)c2ccccc2)C(C)=CC1=O | 106% (active) |
| CCOC(=O)c1ccc(NC(=O)CSCC(=O)OCC(=O)c2ccccc2)cc1 | 19.6% |
| CCN(CC)C(=S)SCC(=O)c1ccccc1 | 5.8% |
| O=C1OC(Nc2ccc(F)cc2F)c2ccccc21 (stereo unspecified) | -10.1% |
| O=C(CSc1nc2cc([N+](=O)[O-])ccc2n1-c1ccccc1)NCc1ccc2c(c1)OCO2 | 23.9% |
| N#C/C(C(=O)N1CCCCC1)=C1/N=C(N)c2ccccc21 | -1.3% |
| O=C(O)Cc1c(C(=O)O)nnn1-c1cccc(C(F)(F)F)c1 | -2.9% |
| O=C(Cc1ccc(Cl)cc1)Nc1cccc(S(=O)(=O)Nc2ccccc2F)c1 | 23.4% |
| O=[N+]([O-])c1ccc2c(c1Nc1ccccc1)=NC1(CCCCC1)N=2 | 46.2% |
| CCOc1ccc(-c2nnc(-c3ccccc3)o2)cc1 | -0.3% |
| O=C(NC(=S)Nc1cc(S(=O)(=O)N2CCOCC2)ccc1N1CCOCC1)C1CCCC1 | -1.5% |
| O=C(CCc1ccccc1)Nc1cccc(NC(=O)CCc2ccccc2)c1 | 13.7% |
| O=C(O)CCCC(=O)Nc1cc([N+](=O)[O-])ccc1O | 9.3% |
| CCOCCCNC(=O)C(c1ccc(C)cc1)N(Cc1cccs1)C(=O)c1ccccn1 (stereo unspecified) | 0.7% |
| CNc1nc2[nH]c(=O)c3c(c2s1)OC(N)=C(C#N)C3c1ccccc1 (stereo unspecified) | 43.5% |
| Cc1ccc2c(c1)sc[n+]2Cc1ccccc1 | -11.9% |
| O=C1OC(Nc2ccc3ncccc3c2)c2ccccc21 (stereo unspecified) | 62.7% (active) |
| COc1cccc(NC(=O)C2CC(=O)N(C)C(=Nc3cccc(F)c3)S2)c1 (stereo unspecified) | 15.4% |
| Cc1ccc(-c2ccc(/C=N/N=C3/NC(=O)C(CC(=O)O)S3)o2)c([N+](=O)[O-])c1 (stereo unspecified) | 30.5% |
| Oc1c(C(Nc2ccccn2)c2ccccn2)ccc2cccnc12 (stereo unspecified) | 6.9% |
| CN(C)C(=O)c1nc2ccccc2s1 | 4.6% |
| CCOc1ccc(C(O)C(CN2CCOCC2)c2ccccc2)cc1 (stereo unspecified) | -4.1% |

| SMILES | inhibition |
| --- | --- |
| CCOC(=O)c1c(N)sn(-c2ccccc2C)c1=S | 61.3% (active) |
| Cc1cc(C)n(C(=O)c2c([N+](=O)[O-])c(C)nn2C)n1 | 1.5% |
| O=C(c1ccc(F)cc1)N1CCN2C(=O)c3ccccc3C12c1ccc(Cl)cc1 (stereo unspecified) | 8.3% |
| O=C(CSc1nc2cc(Cl)ccc2s1)Nc1cccc(S(=O)(=O)N2CCOCC2)c1 | 15.2% |
| O=c1c(Cc2ccc(F)cc2)c(O)ccn1CCCn1ccnc1 | 3% |
| O=C(O)c1ccc(NC2=C/C(=N/S(=O)(=O)c3ccccc3)c3ccccc3C2=O)cc1 | -68.7% |
| O=C(NC(=S)Nc1cc(S(=O)(=O)N2CCOCC2)ccc1N1CCOCC1)c1ccco1 | 3.9% |
| Cc1cc(=O)n(-c2ccc(C(=O)O)cc2)[nH]1 | -22.8% |
| Nc1ccc2nc[nH]c2c1 | -17.5% |
| CCN(CC)S(=O)(=O)c1ccc2c(c1)nc(CCC(=O)Nc1ccc(N3CCOCC3)cc1)n2C | 3.7% |
| O=C(c1ccc(OCC2CCCO2)cc1)N1CCc2ccccc2C1 (stereo unspecified) | 2.4% |
| O=C(CNC(=O)c1ccc(S(=O)(=O)N2CCCC2)cc1)N/N=C/c1ccc(Cl)cc1Cl | 9.4% |
| COc1ccc(NC(=O)c2ccc3c(c2)NC(=O)CS3)cc1S(=O)(=O)Nc1ccc(Br)cc1 | 54.5% (active) |
| Cc1ccc(S(=O)(=O)c2ccc(C)cc2)cc1 | -0.6% |
| Cn1ccnc1SCC(=O)c1c[nH]c2ccccc12 | 4.5% |
| CCC(c1nnnn1Cc1cccs1)N1CCN(C2CCCC2)CC1 (stereo unspecified) | 0% |
| CC(C)(C)NC(=O)COc1ccc(CNc2ncn[nH]2)cc1 | 6.1% |
| Cc1cccc(CSc2nc(N)c(C#N)c(-c3cccs3)c2C#N)c1 | 6.6% |
